From PubChem BioAssay AID1347430 (National Center for Advancing Translational Sciences (NCATS), 2020)
Values joined by “and” are separate entries in the source; they are usually repeats but may differ in a detail not shown here. Identical values can stand only once. About 130 (0.14%) of roughly 91,000 compounds were called active. Not shown: some 3% with an inconclusive outcome. Calls follow the shape of the dose curve; as a rule, active = well fitted inhibition curve with a large enough effect; inconclusive = small, poorly fitted or top-dose-only effect; inactive = flat fitted curve, though single readings scatter. What follows is part of a selection rich in actives, with near analogues and random picks from the rest. Entries that show only a call come without a potency. Some compounds were tested as several samples or in several runs, with calls that do not always agree.

Each molecule was assayed on Uracil-DNA glycosylase (assay: Primary qHTS assay for inhibitors of Activation Induced Cytidine Deaminase (AID): UDG Counterscreen signal). Conditions: FRET deamination/UDG coupled assay, UDG read, 4 h; series mostly up to 115 µM.
Source text: Assay Provider (PI) Patricia Gearhart Ph.D.
National Institute on Aging
National Institute of Health (NIH), Bethesda, MD
Assay Provider (PI) Rahul Kohli Ph.D.
Perelman School of Medicine
University of Pennsylvania, Philadelphia, PA
Activation-Induced Deaminase (AID) is a cytosine deaminase which converts cytosine into uracil within stretches of ssDNA. The presence of uracil in DNA initiates a cascade of mutagenic DNA repair to introduce point mutations and DNA double strand breaks. Specific targeting of AID to the immunoglobulin heavy chain loci (Igh) promotes mutagenesis in the antibody variable region for somatic hypermutation (SHM) or switch regions leading to class switch recombination (CSR). However, AID also plays a role in accumulating unnecessary mutations across the genome. Mis-targeting of AID results in the initiation of tumor development and leads to greater drug resistance among cancer cells when continually expressed. To identify an AID inhibitor, a small molecule library will be screened in collaboration with NCATS core facility at NIH. To confirm biological function, inhibitors will be examined in an in vitro murine B-cell activation assay and subsequent secondary validation screens. Top molecules will be further screened to identify inhibitory efficacy against a wild type primary splenocytes assay. Using these approaches, we hope to identify a small molecule with great efficacy and low toxicity for use as a molecular probe to further characterize AID's intricacies, or even as a therapeutic.
A FRET based analysis of cytosine deamination, was developed to identify potential inhibitors of AID catalytic activity. This screen has two signal output, Read 1 evaluates the AID inhibition response. The second readout (Read 2) evaluates UDG response and is uses as a counterscreen to exclude false positive inhibitors. Inhibition in AID and inactivity in the UDG signal is the desired outcome for this assay.
SEQUENCE No. (e.g., 1, 2, 3, etc.); […] (e.g., Cells, Incubation, Reagent, etc.); VALUE; DESCRIPTION
1a; Reagent; 3 uL; [4/3x] 1 uM AID/2.67 U/mL UDG
1b; Reagent; 3 uL; 2 U/mL UDG
1c; Reagent; 3 uL; 1 uM AID
2a; Compound; 46 nL; Follow-up plates (0.64 uM - 10 mM)
2b; Control; 46 nL; ATA ([…] - 10 mM)
3; Time; 10 min; incubation at room temperature
5; Time; 4 hr; incubation at room temperature
6; Reagent; 4 uL; [2x] 250 mM NaOH
7; Time; 15 sec; centrifuge at 1000 rpm
8; Time; 30 min; incubation at room temperature
9a; Detection; fluorescence (Read 1: AID); EnVision (PerkinElmer) plate reader, 540 excitation and 590 emission filters
9b; Detection; fluorescence (Read 2: UDG); EnVision (PerkinElmer) plate reader, 560 excitation and 665 emission filters
NOTES (numbers refer to sequence above)
1a; Reagents were dispensed in a medium-binding black solid-bottom Greiner plates (789176F) using a BioRptr liquid dispenser. Dispense 3 uL of [4/3x] 1 uM AID (provided by Kohli lab) and [4/3x] 2 U/mL UDG (NEB M0280L) into columns 1, 2, 5 to 48.
1b; Dispense 3 uL of [4/3x] 2 U/mL UDG into column 3.
1c; Dispense 3 uL of [4/3x] 1 uM AID into column 4.
2a; Compound (7-points [uM] (0.64; 3.2; 16; 80; 400; 2,000; 10,000; 20,000) double pin-transferred (Dip Factor = 2) using the Kalypsys (Wako USA) pintool equipped with a 1536 pinhead for a final concentration range of 7.32 nM - 114 uM.
2b; 10 mM Aurintricarboxylic Acid (Sigma A1895) (ATA, 8-point, n = 2, 1:2.5 dilution in column 2) double pin-transferred (Dip Factor = 2) using the Kalypsys (Wako USA) pintool equipped with a 1536 pinhead for a [final] range of 186 nM - 114 uM.
3; Room temperature incubation.
4; Dispense 1 uL of substrate mixture from the Kohli lab [4x] […] DJC20 and [4x] 250 nM DJC23 into columns 1 to 48 .
5; Room temperature incubation.
6; Dispense 4 uL of substrate mixture [2x] 250 mM NaOH into columns 1 to 48.
7; Centrifugation step to remove bubbles.
8; Room temperature incubation
9a; Fluorescence signal (column label AID) was read using the EnVision plate reader. […]
Also: nearly all actives have a fitted effect of over 65% in size.
Potency is read from the fitted curve at half-maximal effect.

Structure (SMILES) | Potency
CC(Oc1ccc(/C=C(/C#N)c2nc3ccccc3[nH]2)cc1)C(=O)O (centres undefined) | inactive
CN(Cc1ccc(C(C)(C)C)cc1)C(=O)C1CCN(C(=O)/C=C/c2ccccc2)CC1 | inactive
CCCCCCCCOC(=O)/C(C#N)=C/c1ccc(-c2cccc(C(F)(F)F)c2)o1 | inactive
CN(/C=C/C(=O)C(F)(F)F)C1(c2ccccc2Cl)CCCCC1=O (centres undefined) | inactive
N#Cc1ccc(CCC(=O)NCc2ccc(F)cc2)cc1 | inactive
O=C(Nc1ccc2nc(SCC(=O)N3CCCc4ccccc43)sc2c1)c1ccc(F)cc1 | inactive
O=C(c1ccn(COc2ccccc2)n1)N1CCN(Cc2ccc(Cl)cc2)CC1 | inactive
CC(C)COC(=O)c1nn(Cc2ccccc2)c(=O)c2ccccc12 | inactive
CN(/C=C/[N+](=O)[O-])c1ccccc1 | inactive
O=C(NCc1coc(-c2cccs2)n1)c1cccc(C(F)(F)F)c1 | inactive
O=C1C(O)=C(c2ccccc2)C(c2ccccc2)N1Cc1ccccn1 (centres undefined) | inactive
CCCN1C=NS(=O)(=O)c2cc(C(=O)NC(C)(C)C)ccc21 | inactive
C=CCn1c(SC(C)C(=O)OC)nc2c1c(=O)[nH]c(=O)n2C (centres undefined) | inactive
Cc1ccc(-c2nnc(SCC(=O)Nc3cc(C)on3)n2C2CC2)cc1 | inactive
NCc1ccc(CN2CCCCCCC2)cc1 | inactive
NCCOc1cccc(C(F)(F)F)c1 | inactive
CCCc1cc(=O)oc2c(C)c(OCC(=O)NCc3ccccn3)ccc12 | inactive
O=C(COC(=O)c1cnc2ccccc2n1)NC12CC3CC(CC(C3)C1)C2 | inactive
COc1ccc(COC(=O)C2CCN(S(=O)(=O)c3c(Cl)cccc3Cl)CC2)cc1F | inactive
Clc1cccc(-n2ncc3c(NCCc4ccccc4)ncnc32)c1 | inactive and 89.1 µM (active)

Structure (SMILES) | Potency
CN(C)C1(c2nnnn2-c2cccc(C(F)(F)F)c2)CCCC1 | inactive
CC1(C)Cc2c(sc(NC(=O)C(N)=O)c2C#N)CO1 | inactive
COc1ccc(C(=O)COC(=O)C(C)Oc2ccc(F)cc2)cc1OC (centres undefined) | inactive
O=C(CSc1ncnc2ccccc12)Nc1ccc(Cl)c(C(F)(F)F)c1 | inactive
CCNc1nc(-c2cccs2)nc2ccccc12 | inactive
Cc1nc2ccc(C(=O)NCC(=O)NCC(F)(F)F)cc2nc1C | inactive
CCC(NC(=O)C1CC1)c1ccccc1 (centres undefined) | inactive
CCCCCn1nc(C(=O)Nc2nccs2)c2ccccc2c1=O | inactive
COc1cc(C(=O)Nc2ncccc2C)cc(Cl)c1OC(C)C | inactive
CS(=O)(=O)Cc1cccc(C(=O)NCc2ccccc2F)c1 | inactive
COC(=O)Cn1cnc2c(sc3nc(C4CCCCC4)c4c(c32)CCC4)c1=O | inactive
O=C(O)c1cccnc1SC(F)(F)F | inactive
O=C(CCn1ccc2ccccc21)N1CCN(S(=O)(=O)c2ccccc2)CC1 | inactive
COc1ccccc1NC(=O)CSc1nc2c(=O)[nH]cnc2n1-c1ccccc1 | inactive
O=C(CCC1CCCC1)N1CCN(CC2CC=CCC2)CC1 (centres undefined) | inactive
O=C(COc1cc(Cl)c(Cl)cc1Cl)Nc1ccc2oc(-c3ccncc3)nc2c1 | inactive
CCN(Cc1cccs1)C(=O)CC1CC2CCC1C2 (centres undefined) | inactive
CCCc1c(C(=O)OCC)nnc2c(-c3ccc(Cl)cc3)c(C)nn12 | inactive
COc1ccc(-c2nc3ccccc3o2)cc1NC(=O)c1ccc(Cl)cc1 | inactive
CCc1c(C)sc(NC(=O)c2cccc3ccccc23)c1C#N | inactive

Structure (SMILES) | Potency
O=C(CCC1CCCCC1)Nc1cccc(F)c1 | inactive
CCOC(=O)c1cc(-c2ccc(S(=O)(=O)N3CCN(c4cc(Cl)ccc4C)CC3)s2)on1 | inactive
O=C(NC1C2CC3CC(C2)CC1C3)c1cccc(Br)c1 (centres undefined) | inactive
Fc1ccc(NCC23CC4CC(CC(C4)C2)C3)cc1 | inactive
Cc1ccc(-n2ncc3c(NCCCn4ccnc4)ncnc32)cc1Cl | inactive
CC1CCC(NC(=O)/C=C/c2ccc(C(=O)NC3CC3)cc2)CC1 (centres undefined) | inactive
O=C(CCc1ccncc1)Nc1ccccc1 | inactive
CC(C)(C)C(=O)Nc1ccc(-c2csc(N)n2)cc1 | inactive
CCOC(=O)c1noc2nc(C)nc(Nc3ccc(CC)cc3)c12 | inactive
CNC(=O)C1CCN(Cc2csc(-c3ccc(C(F)(F)F)cc3)n2)CC1 | inactive
CC(C)CCNC(=O)COC(=O)c1cc(-c2ccco2)nc2ccccc12 | inactive
CCC(Sc1nc2nccnc2c(=O)n1Cc1ccc(OC)cc1)C(=O)NCc1ccc(C)cc1 (centres undefined) | inactive
CCCC(=O)Nc1ccccc1N1CCN(Cc2nc3ccccc3n2C)CC1 | inactive
O=C(NC1CCCC1)C1CC=CCC1c1nc2ccccc2s1 (centres undefined) | inactive
O=C(Nc1cccc(S(=O)(=O)N2CCCC2)c1)c1n[nH]c2ccccc12 | inactive
COc1ccc2c(CCNC(=O)CCNc3nc(Cl)nc4nc[nH]c34)c[nH]c2c1 | inactive
CN(Cc1ccc2c(c1)OCCO2)CC(O)COc1ccccc1C(C)(C)C (centres undefined) | inactive
N#Cc1cccc(C(=O)OCc2cccnc2)c1 | inactive
CN(C)c1ccc(NC(=O)CCC2CCCC2)cc1 | inactive
